Rows were chosen to be rich in hits. Some 17% of all compounds tested hit in one or more screens of this group.
DT40 TDP1 no CPT: qHTS for Inhibitors of human tyrosyl-DNA phosphodiesterase 1 (TDP1): qHTS in cells in absence of CPT | AID 686978, 2013 | 15% of 420,000 active | DT40 Tdp1-/- hTDP1 cells, no CPT, ATP luminescence, 48 h | Potency, µM (titrated, usually from 46.2 µM), for inactives: at the highest dose activity change, negative = growth inhibition, actives largely listed as inhibitors; further: on the % scale 0 is the no-effect control and ±100 the full control effect; nearly all actives have a fitted effect of over 55% in size
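Chicken DT40 Tdp1-/- cells complemented with human TDP1, screened without camptothecin (DMSO vehicle only), 400 cells/well. Compounds pin-transferred, cells incubated at 37 °C for at least 48 hr. Growth read as ATP-dependent luminescence (CellTiter-Glo, 30 min at RT).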
S2 tox: cell viability loss in ATXN counter-screen. S2 cells (HEK-293 line with an ATXN2-luciferase reporter) viability, CellTiter-Fluor protease fluorescence, 24 h. Potency, µM (top dose mostly 56.7 µM), most hits filed as cytotoxic. 0.49% of 400,000 active; further: nearly all actives have a fitted effect of over 40% in size
DT40 TDP1 CPT: growth inhibition of DT40 Tdp1-/-;hTDP1 cells with camptothecin (screen for TDP1 inhibitors) | 12% of 420,000 active | AID 686979 | Potency, µM (top dose mostly 46.2 µM), for the others: at the top dose activity change, negative = growth inhibition, most hits filed as inhibitors | chicken DT40 Tdp1-/-;hTDP1 cells + 20 nM CPT, ATP luminescence, 48 h; further: on the % scale 0 is the no-effect control and ±100 the full control effect; nearly all actives have a fitted effect of over 55% in size
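Chicken DT40 Tdp1-/- cells complemented with human TDP1, 400 cells/well, exposed to compounds plus 20 nM camptothecin for at least 48 h at 37 C; viability read as ATP content by CellTiter-Glo luminescence.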
TGFb inhibitor: inhibitors of TGF-b signaling. HepG2 CAGA-GFP TGF-b/SMAD3 reporter, GFP fluorescence, 18 h; TGF-beta stimulated, 500 pg/mL final. Potency, µM (highest dose often 46.1 µM), for inactives: top-dose activity, negative = inhibition, hits mostly inhibitors. 1.2% of 410,000 active. AID 588855; further: on the % scale 0 is the no-effect control and ±100 the full control effect; nearly all actives have a fitted effect of over 65% in size
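Cell-based qHTS in HEPG2 carrying a CAGA-GFP Smad reporter; compounds added before 500 pg/mL final TGF-beta, 18 h incubation at 37 degrees C, GFP fluorescence quantified per cell by imaging cytometry.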
HepG2 tox: HepG2 cytotoxicity, counter-screen for TGF-b inhibitors; Potency, µM (highest dose often 46.1 µM), inactives show top-dose activity change, negative = cytotoxicity, most hits filed as cytotoxic; 0.76% of 410,000 active; HepG2 CAGA-GFP viability, ATP luminescence, 18 h
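HepG2 CAGA-GFP cells (1000/well, DMEM with 1% FBS) received compound, then TGF-beta at 500 pg/mL final, and were incubated 18 hours at 37 degrees C. Viability was read by CellTiter-Glo luminescence. Media-only wells were set as complete cell-killing and DMSO as no toxicity.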
ATXN2 expr inh: inhibitors of ATXN2 expression | HEK-293 ATXN2-luciferase reporter, luminescence, 24 h | Potency, µM (highest dose often 57 µM), without a hit: top-dose activity change, negative = inhibition, hits mostly inhibitors | 0.72% of 360,000 active | AID 1745845; further: on the % scale 0 is the no-effect control and ±100 the full control effect; nearly all actives have a fitted effect of over 55% in size
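qHTS (up to 57 uM final) was run with 24 h compound exposure of reporter cells at 37 °C. Each well was multiplexed: SteadyGlo luminescence measured ATXN2-luciferase expression after a fluorogenic Gly-Phe-AFC viability readout (25 uM final).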
Numbers without * were called inactive. The call rests on the fitted dose curve; in most records, active means well fitted curve in the direction sought with a large enough effect; inconclusive means small, poorly fitted or top-dose-only effect, or another doubt; inactive means no such curve, though single readings can be large; an effect the other way counts as inactive or inconclusive. Potency means the concentration at half of the fitted maximal effect.

CN(N=Nc1ccccc1C(=O)O)C1CCCCC1 was read as DT40 TDP1 no CPT -27%, S2 tox inactive, DT40 TDP1 CPT -11%, TGFb inhibitor -3% and HepG2 tox -19%.
CCCC(=O)Nc1nc(C)c(-c2csc(Nc3ccc(Cl)cc3)n2)s1 was read as DT40 TDP1 no CPT inconclusive, S2 tox inactive, DT40 TDP1 CPT 12µM*, TGFb inhibitor -11%, HepG2 tox -9% and ATXN2 expr inh -18%.
Screening Cc1cnc(C(=O)N2CCN(S(=O)(=O)c3cc(C(F)(F)F)cc(C(F)(F)F)c3)CC2)cn1 returned DT40 TDP1 no CPT inconclusive, S2 tox inactive, DT40 TDP1 CPT -25%, TGFb inhibitor inconclusive and HepG2 tox -14%.
For O=C(CC(C(=O)O)c1cccc(Br)c1)c1ccc(Cl)cc1 (centres undefined) the results were DT40 TDP1 no CPT 0%, S2 tox inactive, DT40 TDP1 CPT -15%, TGFb inhibitor -2%, HepG2 tox -1% and ATXN2 expr inh 3%.
For O=C(Cn1ncc2c3ccccc3n(Cc3cccc(Cl)c3)c2c1=O)N1CCCCCC1 the results were DT40 TDP1 no CPT 21µM*, S2 tox inactive, DT40 TDP1 CPT 18µM*, TGFb inhibitor -14%, HepG2 tox 0% and ATXN2 expr inh -3%.
C=C1CCN([C@@H](Cc2ccccc2)C(=O)NCCC(C)C)S(=O)(=O)c2ccccc21 was read as DT40 TDP1 no CPT inconclusive, S2 tox inactive, DT40 TDP1 CPT -10%, TGFb inhibitor -17%, HepG2 tox -11% and ATXN2 expr inh -2%.
For CCOc1ccc(CCNC(=O)c2cccc(S(=O)(=O)N3CC(C)OC(C)C3)c2)cc1OCC (centres undefined) the results were DT40 TDP1 no CPT 9.2µM*, S2 tox inactive, DT40 TDP1 CPT inconclusive, TGFb inhibitor -15%, HepG2 tox 7% and ATXN2 expr inh -13%.
COc1ccc(S(=O)(=O)NCCSC(C)(C)C)c(Cl)c1Cl was read as DT40 TDP1 no CPT inconclusive, S2 tox inactive, DT40 TDP1 CPT inconclusive, TGFb inhibitor inconclusive, HepG2 tox -4% and ATXN2 expr inh 2%.
Cc1cnc(NC(=O)c2sc(Nc3ccccc3)nc2N)o1 was read as DT40 TDP1 no CPT inconclusive, S2 tox inactive, DT40 TDP1 CPT inconclusive, TGFb inhibitor 9% and HepG2 tox 2%.
`Cc1ccsc1C(=O)N1CCCC(C)(C(=O)NS(=O)(=O)C2CC2)C1` (centres undefined) gave DT40 TDP1 no CPT inconclusive, S2 tox inactive, DT40 TDP1 CPT -55%, TGFb inhibitor 5%, HepG2 tox 7% and ATXN2 expr inh 5%.
For COc1ccc(Nc2nc3ccccc3nc2NS(=O)(=O)c2cccs2)cc1 the results were DT40 TDP1 no CPT inconclusive, S2 tox inactive, DT40 TDP1 CPT inconclusive, TGFb inhibitor -9%, HepG2 tox -37% and ATXN2 expr inh -16%.
Screening Cc1cccc(C)c1NC(=O)c1cc(S(=O)(=O)N2CCCc3ccccc32)ccc1F returned DT40 TDP1 no CPT 4.1µM*, S2 tox inactive, DT40 TDP1 CPT 10µM*, TGFb inhibitor -15%, HepG2 tox -5% and ATXN2 expr inh -3%.
c1cc[n+](CCCC[n+]2ccccc2)cc1 was read as DT40 TDP1 no CPT 9%, S2 tox inactive, DT40 TDP1 CPT 3%, TGFb inhibitor -11%, HepG2 tox -3% and ATXN2 expr inh 1%.
`COC(=O)c1ccc2c(=O)n3nc(Nc4ccc(F)cc4F)sc3nc2c1` gave DT40 TDP1 no CPT 6%, DT40 TDP1 CPT 12%, TGFb inhibitor 1% and HepG2 tox -7%.
Screening O=C(NC1CCCC1)C(c1ccc(F)cc1)N(Cc1ccc(F)cc1)C(=O)CCl (centres undefined) returned DT40 TDP1 no CPT 4.6µM*, S2 tox inactive, DT40 TDP1 CPT 3.3µM*, TGFb inhibitor -29%, HepG2 tox -36% and ATXN2 expr inh 2%.
CCCN1CCC(=O)N([C@H](COc2ccccc2)Cc2ccccc2)CC1 was read as DT40 TDP1 no CPT inconclusive, S2 tox inactive, DT40 TDP1 CPT 26µM*, TGFb inhibitor 24%, HepG2 tox -11% and ATXN2 expr inh -6%.
`COc1ccccc1C(=O)N1CCN(c2cccc(C(F)(F)F)c2)CC1` gave DT40 TDP1 no CPT 12µM*, S2 tox inactive, DT40 TDP1 CPT 10µM*, TGFb inhibitor -21%, HepG2 tox -8% and ATXN2 expr inh -28%.
Nc1nnc2cc(Br)ccc2n1 was read as DT40 TDP1 no CPT inconclusive, S2 tox inactive, DT40 TDP1 CPT inconclusive, TGFb inhibitor 0% and HepG2 tox -2%.
Screening O=C(N/N=C/c1ccc[nH]1)c1cc(-c2ccc(Cl)cc2)nc2ccccc12 returned DT40 TDP1 no CPT 9.2µM*, S2 tox inactive, DT40 TDP1 CPT inconclusive, TGFb inhibitor -18%, HepG2 tox -19% and ATXN2 expr inh inconclusive.
Screening COC(=O)c1ccccc1-c1cc(C)cc2c1OC(CNC(=O)c1occc1C)C2 (centres undefined) returned DT40 TDP1 no CPT 12µM*, S2 tox inactive and DT40 TDP1 CPT 16µM*.
`COc1ccc(NC(=O)Cn2nnc(-c3ccccc3NS(=O)(=O)c3ccc(OC)cc3)n2)cc1` gave DT40 TDP1 no CPT inconclusive, S2 tox inconclusive, DT40 TDP1 CPT inconclusive, TGFb inhibitor 0%, HepG2 tox 10% and ATXN2 expr inh -23%.
COc1ccc(C(=O)CCC(=O)Nc2ccc(N3CCN(C)CC3)cc2)cc1OC was read as DT40 TDP1 no CPT -3%, S2 tox inactive, DT40 TDP1 CPT 3%, TGFb inhibitor -2% and HepG2 tox -11%.
Cc1cc(C(C)(C)C)cc(S(=O)(=O)Nc2cccc(C(=O)O)c2)c1C was read as DT40 TDP1 no CPT -10%, S2 tox inactive, DT40 TDP1 CPT -3%, TGFb inhibitor 1%, HepG2 tox 0% and ATXN2 expr inh -8%.
For COc1ccc(N(C(=O)c2ccco2)C(C(=O)NC2CCCCC2)c2cccs2)cc1OC (centres undefined) the results were DT40 TDP1 no CPT inconclusive, S2 tox inconclusive, DT40 TDP1 CPT inconclusive, TGFb inhibitor -3%, HepG2 tox 1% and ATXN2 expr inh 1%.

Screening data as filed in PubChem BioAssay.
